RGS7-Gao – RGS7-Galphao binding modulators, primary screen, biochemical, multiplexed bead flow cytometry | 220,000 compounds, 0.35% hits | binding response (% of control), % at 10 µM | AID 1439, 2008 | actives lie on both sides; in the data active means binding response below about 49% or above about 150%; inconclusive means no clear call, values can overlap the other calls; inactive means in between;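 further: fluorescent Galphao held in activated GDP-AlF4 state binding bead-coupled RGS7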
Target sequence (P09471 whole entry, looked up): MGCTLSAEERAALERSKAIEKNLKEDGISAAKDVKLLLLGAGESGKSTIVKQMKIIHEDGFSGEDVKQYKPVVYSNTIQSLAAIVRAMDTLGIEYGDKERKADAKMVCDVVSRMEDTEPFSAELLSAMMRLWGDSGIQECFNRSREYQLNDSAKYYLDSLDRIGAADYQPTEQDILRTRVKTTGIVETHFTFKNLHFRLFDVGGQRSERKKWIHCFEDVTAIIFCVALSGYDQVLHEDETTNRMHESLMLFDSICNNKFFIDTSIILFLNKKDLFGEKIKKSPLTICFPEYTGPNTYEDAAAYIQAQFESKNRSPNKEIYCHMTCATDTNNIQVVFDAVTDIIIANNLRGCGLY
RGS4-Gao reg – modulators of RGS4 binding to Galphao, primary screen, biochemical, multiplexed bead flow cytometry | 220,000 compounds, 0.33% hits | actives lie on both sides | binding response (% of control), % at 10 µM | Guanine nucleotide-binding protein G(o) subunit alpha (Homo sapiens), P09471; in the data active means binding response below about 49% or above about 150%; inactive means in between;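 further: fluorescent Galphao activated with aluminum fluoride binding bead-coupled RGS4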
Avidin fluor – green autofluorescence of compounds with avidin beads – biophysical, 488/530 nm, flow cytometry, artefact control, profiling panel. 220,000 compounds, 0.38% hits. compound fluorescence 488/530 nm; active compounds read high. AID 1775, 2009. fluorescence (KMESF) at 10 µM; in the data active means fluorescence above about 47
RGS8-Gao – RGS8-Galphao binding modulators, primary screen, biochemical, multiplexed bead flow cytometry; Guanine nucleotide-binding protein G(o) subunit alpha (Homo sapiens), P09471; actives lie on both sides; response (percent of control binding), % at 10 µM; 220,000 compounds, 0.34% hits; AID 1423, 2008; in the data active means response below about 60% or above about 140%; inactive means in between;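 further: Galphao activated as the GDP aluminium fluoride complex binding bead-coupled RGS8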
RGS16-Gao HTS – modulators of RGS16 binding to Galphao, primary screen, biochemical, human proteins, multiplexed bead flow cytometry. Regulator of G-protein signaling 16 (Homo sapiens) + Guanine nucleotide-binding protein …. bead-based flow cytometry RGS16-Galphao binding, fluorescence; actives lie on both sides. binding response (% of control), % at 10 µM. 220,000 compounds, 0.38% hits. AID 1441, 2008;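 further: Galphao activated by GDP with aluminum fluoride before binding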
Target sequence (O15492 whole entry, looked up): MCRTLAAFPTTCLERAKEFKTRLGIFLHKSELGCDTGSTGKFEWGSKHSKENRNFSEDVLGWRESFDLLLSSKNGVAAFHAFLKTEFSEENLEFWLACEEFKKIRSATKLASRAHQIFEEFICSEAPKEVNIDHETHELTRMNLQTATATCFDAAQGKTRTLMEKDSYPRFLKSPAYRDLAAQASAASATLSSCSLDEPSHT
Target sequence (P09471 whole entry, looked up): as the sequence (P09471 whole entry, looked up) above
GSH bead fluor – compound fluorescence on glutathione beads, profiling panel, artefact control, biophysical, 488/530 nm, flow cytometry. GSH beads flow cytometry, compound fluorescence 488/530 nm; active compounds read high. fluorescence (KMESF) at 10 µM. 190,000 compounds, 0.25% hits; in the data active means fluorescence above about 89;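 further: glutathione beads carrying GST-tagged Bcl family fusion proteins plus one bare bead set; values are compound well signal with DMSO vehicle wells as background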
RGS4-Gao HTS – modulators of RGS–Galpha-o binding, primary screen, biochemical, multiplexed beads, flow cytometry, RGS4/7/8/16/19. shares compounds with RGS16-Gao HTS. multiplexed bead flow cytometry. RGS4–Galpha-o binding response, % at 10 µM. 1,600 compounds, 99% hits. AID 1504, 2009;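 further: fluorescently labeled Galpha-o bound to GDP with aluminium fluoride binding biotinylated RGS beads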
Biotin-avidin – disruption of biotin probe capture by avidin, counter-screen for RGS protein interaction modulators, biochemical, flow cytometry, bead-based. shares compounds with RGS16-Gao HTS. streptavidin beads, fluorescein-biotin binding. inhibition, % at 10 µM. 1,700 tested, under 10 active. AID 1783, 2009;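 active means inhibition above 50%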;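 further: median green fluorescence of gated singlet beads compared with DMSO control wells; 0% = DMSO wells and 100% = complete loss of bead fluorescence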
RGS8-Gao confirm – RGS8-Galphao binding modulators, confirmation, biochemical, multiplexed bead flow cytometry, single concentration; shares compounds with RGS16-Gao HTS; bead-based flow cytometry RGS8-Galphao binding, fluorescence; actives lie on both sides; binding response (% of control), % at 10 µM; 1,700 compounds, 3% hits; in the data active means binding response below about 72% or above about 130%; inactive means in between;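 further: Galphao activated as GDP AlF4 complex before binding bead RGS8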
RGS7-Gao single – RGS7-Galphao binding modulators, confirmation, biochemical, multiplexed bead flow cytometry, single concentration; 1,700 compounds, 7.8% hits; bead-based flow cytometry RGS7-Galphao binding; actives lie on both sides; response (percent of control binding), % at 10 µM; AID 1837, 2009; shares compounds with RGS16-Gao HTS; in the data active means response below about 75% or above about 130%; inactive means in between;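 further: fluorescent Galphao activated with GDP and aluminum fluoride binding bead-coupled RGS7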
RGS16-Gao single – modulators of RGS16-Galphao protein binding, confirmation, biochemical, single concentration, multiplexed bead flow cytometry; 1,700 compounds, 4% hits; bead-based flow cytometry; actives lie on both sides; response (% of control binding), % at 10 µM; shares compounds with RGS16-Gao HTS; AID 1838, 2009; in the data active means response below about 74% or above about 130%; inactive means in between;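 further: Galphao activated as the GDP aluminium fluoride complex binding bead-coupled RGS16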
RGS4-Gao single – modulators of RGS4-Galphao protein binding, confirmation, biochemical, single concentration, multiplexed bead flow cytometry; 1,700 compounds, 4% hits; actives lie on both sides; binding response (% of control), % at 10 µM; shares compounds with RGS16-Gao HTS; in the data active means binding response below about 74% or above about 130%; inactive means in between
RGS19-Gao single – regulators of RGS19-Galphao binding, confirmation, biochemical, single point, multiplexed bead flow cytometry. shares compounds with RGS16-Gao HTS. bead-based flow cytometry RGS19-Galphao binding; actives lie on both sides. response (percent of control binding), % at 10 µM. 1,700 compounds, 5% hits. AID 1841, 2009; in the data active means response below about 50% or above about 160%; inactive means in between;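 further: 100% = no compound control and 0% = blank background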
An asterisk follows results filed as active; i = inactive; ? = inconclusive; . = no result shown; [ ] = dose if it differs, or a comment. Sampled rows, rich in hits. Any-hit rate of the full collection: about 1.2%. Unless noted, how the calls were made is not given here.

SMILES | RGS7-Gao | RGS4-Gao reg | Avidin fluor | RGS8-Gao | RGS16-Gao HTS | GSH bead fluor | RGS4-Gao HTS | Biotin-avidin | RGS8-Gao confirm | RGS7-Gao single | RGS16-Gao single | RGS4-Gao single | RGS19-Gao single
C#CCNC(=O)C1=C[C@H](C2CCCCC2)[C@@H](CCCO)[C@H](OCC)O1 | 38.0* | 51.7 | 2 | 44.5* | 40.5 | 20 | 51.7* | 0.5 | 99.5 | 98.3 | 101.9 | 100.4 | 117.3
Cc1ccc(CNC(=O)COC(=O)c2c(C)noc2C)cc1 | 142.4 | 156.6*[activator] | 5 | 131.9 | 142.1 | 29 | . | 0.6 | 101.5 | 99.4 | 100.2 | 99.6 | 92.9
Cc1cc(C)c(NC(=O)c2cnn(C)c2)c(C)c1 | 2.0* | -6.8* | -3 | 4.6* | -385.8 | 10 | . | 0.2 | 111.3 | 118.4 | 111.9 | 113.7 | 101.4
CCCOC(=O)c1ccc(OC(=O)c2ccco2)cc1 | 136.6 | 175.7*[activator] | 12 | 122.1 | i | 11 | . | -0.9 | 99.5 | 92.0 | 100.8 | 99.9 | 102.1
CC1CCCC(NC(=O)COC(=O)c2sc3ccccc3c2Cl)C1C (stereo unspecified) | -6.9* | 4.5* | -5 | 9.4* | 0.2* | 11 | . | -0.8 | 99.0 | 96.4 | 100.1 | 100.3 | 97.5
Cc1cc(N)ccc1N1CCCC1 | 50.0 | 58.3 | 1 | 54.2* | 39.1 | 0 | 58.3* | . | . | . | . | . | .
C#CCOCCOCCOCCNc1nc(N2CCN(C(=O)Cn3cc(CCO)nn3)CC2)nc(N2CCN(C(=O)[C@H](C(C)C)n3cc(CCO)nn3)CC2)n1 | 94.3 | 91.4 | 7 | 91.2 | 71.3 | 15 | . | . | . | . | . | . | .
COc1cc2c(cc1NC(=O)CSc1nnc(Cc3cccs3)n1C)oc1ccccc12 | 247.5*[activator] | 314.7*[activator] | 105* | 127.6 | 314.1*[activator] | 45 | . | 1.2 | 101.7 | 104.4 | 102.9 | 101.8 | 92.7
Cn1c(=O)c(Oc2ccc(Cl)cc2)c(O)c2ccccc21 | 102.3 | 102.7 | 3 | 105.9 | 114.6 | 10 | . | . | . | . | . | . | .
COc1cc(CN2CCCC(CO)(Cc3ccccc3C)C2)cc2c1OCO2 (stereo unspecified) | 102.3 | 104.0 | 12 | 105.8 | 107.1 | 18 | . | . | . | . | . | . | .
COC(=O)c1cc(=O)n(-c2ccc(C(F)(F)F)cc2)[nH]1 | ? | 97.9 | 3 | 99.6 | 99.2 | . | . | . | . | . | . | . | .
COc1ccc(NC(=O)Nc2ncccc2C)cc1 | 103.3 | 104.3 | 24 | 105.8 | 107.8 | 12 | . | . | . | . | . | . | .
CC(C)N1C(=O)CCC1C(=O)O (stereo unspecified) | 109.8 | 109.6 | 10 | 107.1 | 106.5 | 23 | . | . | . | . | . | . | .
CCOC(=O)/C=C1\SCC(=O)N1CC(=O)Nc1ccc(C(C)C)cc1 | 110.5 | 113.8 | 5 | 142.0*[activator] | 301.0 | 19 | 113.8* | -1.0 | 98.8 | 100.0 | 97.2 | 98.7 | 99.5
CC(=O)c1cc(C#N)c(SCC(=O)OC(C)C)nc1C | 96.7 | 99.3 | 9 | 103.3 | 101.2 | 17 | . | . | . | . | . | . | .
N#Cc1nc(-c2ccccc2F)oc1NCCN1CCOCC1 | 134.0 | 149.1 | 2 | 176.5*[activator] | 274.6 | 23 | 149.1* | -1.4 | 98.2 | 98.5 | 96.3 | 97.3 | 92.0
O=C(COc1ccc2ccccc2c1)NCCc1ccc2c(c1)OCCO2 | 99.1 | 31.4* | 8 | 106.0*[activator] | 113.3*[activator] | 13 | . | -1.6 | 108.1 | 109.7 | 107.5 | 109.0 | 109.9
CS(=O)(=O)c1cnc(-c2ccccc2)nc1-c1ccccc1Cl | 100.4 | 97.2 | 9 | 100.3 | 98.1 | 18 | . | . | . | . | . | . | .
Cc1ccc(N2C(=O)CC(NNc3nc4ccccc4s3)C2=O)cc1 (stereo unspecified) | 33.1* | 19.2* | -1 | 34.2* | i | 13 | . | -0.3 | 102.8 | 98.2 | 99.1 | 96.6 | 82.8
O=[N+]([O-])c1cccc(-c2noc(-c3cccs3)n2)c1 | ? | 90.2 | 6 | 101.7 | 95.1 | . | . | . | . | . | . | . | .
C=CCNC(=O)NC(=O)COC(=O)c1ccccc1Sc1ccc(C(F)(F)F)cc1[N+](=O)[O-] | 102.9 | 106.1 | 12 | 118.3 | 184.1*[activator] | 8 | 106.1* | -0.3 | 104.8 | 111.8 | 108.3 | 107.7 | 108.5
Cc1ccc(NC(=O)Nc2ccc(F)cc2F)c(OC(F)F)c1 | 100.9 | 100.7 | 9 | 103.5 | 108.3 | 25 | . | . | . | . | . | . | .
O=C(Cn1nnc(-c2cc(C(F)(F)F)cc(C(F)(F)F)c2)n1)NNC(=S)Nc1ccc(Cl)cc1 | ? | 185.0*[activator] | 5 | 145.4*[activator] | 169.0 | . | . | -0.2 | 103.1 | 108.4 | 106.1 | 107.9 | 97.6
CSCCC(NC(N)=O)C(=O)NCc1ccccc1Cl (stereo unspecified) | 80.2 | 73.6 | 9 | 94.7 | -698.5* | 10 | 73.6* | -2.6 | 99.8 | 99.0 | 97.9 | 98.4 | 91.1
CC(C)C(=O)NNC(=O)c1csc(-c2cccs2)n1 | ? | 98.7 | 6 | 99.1 | 95.8 | . | . | . | . | . | . | . | .
COC(=O)c1sccc1NC(=O)/C=C/c1ccc(Cl)cc1 | 101.1 | 101.9 | 13 | 100.2 | 100.4 | 11 | . | . | . | . | . | . | .
COc1ccc(-n2ccnc2SCC(=O)NCc2ccco2)c(OC)c1 | 78.3 | 83.5 | 6 | 68.1 | 7.9 | 15 | . | . | . | . | . | . | .
CCSc1nnc(NC(=O)C(C)(C(F)(F)F)C(F)(F)F)s1 | 109.0 | 112.4 | 4 | 119.1 | 287.6*[activator] | 47 | 112.4* | -0.2 | 100.8 | 94.2 | 96.9 | 95.6 | 64.6

Assay outcomes (PubChem)
